Laboratory results published in PubChem BioAssay (Tox21).
Values joined by “and” are separate entries in the source; they are usually repeats but may differ in a detail not shown here. Identical values can stand only once. Results filed as inconclusive are left out. A call without a number means that no potency is given here. Where a structure was tested more than once in an assay, its records may differ in their call. Active and inactive are the calls of the source. Unless noted, the call rests on the fitted dose curve; in most records, active means well fitted curve in the direction sought with a large enough effect in the repeat runs; inconclusive means weak or mixed curves; inactive means no such curve, though single readings can be large; an effect the other way counts as inactive or inconclusive.

Columns and labels:
[1] = qHTS assay to identify small molecule antagonists of the glucocorticoid receptor (GR) signaling pathway - cell viability counter screen (AID 720693); further: nearly all actives have a fitted effect of over 55% in size
[2] = qHTS assay for identifying genotoxic compounds that show differential cytotoxicity against isogenic chicken DT40 cell lines with known DNA damage response pathways - wild type cell line (AID 743012); further: nearly all actives have a fitted effect of over 60% in size; further: potency means the concentration at half of the fitted maximal effect
In short: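 CellTiter-Glo luminescence readout of viability in wild type DT40 cells after 40 h compound exposure at 37 C/5% CO2; 300 cells/well; reagent incubated 30 min at room temperature before reading.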

[3] = qHTS assay for identifying genotoxic compounds that show differential cytotoxicity against isogenic chicken DT40 cell lines with known DNA damage response pathways - Rev3 mutant cell line (AID 743014); further: nearly all actives have a fitted effect of over 55% in size; further: potency means the concentration at half of the fitted maximal effect
[4] = qHTS assay for identifying genotoxic compounds that show differential cytotoxicity against isogenic chicken DT40 cell lines with known DNA damage response pathways - Rad54/Ku70 mutant cell line (AID 743015); further: nearly all actives have a fitted effect of over 60% in size
[5] = qHTS assay to identify small molecule antagonists of the androgen receptor (AR) signaling pathway using the MDA cell line - cell viability counter screen (AID 743041; further: nearly all actives have a fitted effect of over 45% in size)
In short: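 qHTS viability read-out; MDA-kb2 AR-luc; R1881-stimulated; 16 h exposure at 37C, 0% CO2; CellTiter-Fluor, 30 min; fluorescence intensity.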

[6] = qHTS assay to identify small molecule antagonists of the thyroid receptor (TR) signaling pathway - cell viability counter screen (AID 743064); further: nearly all actives have a fitted effect of over 50% in size; further: potency means the concentration at half of the fitted maximal effect
In short: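 In rat pituitary GH3.TRE-Luc reporter cells co-exposed to compound and 1 nM T3 for 23.5 h, cytotoxicity was assessed with CellTiter-Fluor in the same wells, read by fluorescence.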

[7] = qHTS assay to identify small molecule antagonists of the thyroid receptor (TR) signaling pathway (AID 743065); further: nearly all actives have a fitted effect of over 55% in size; further: potency means the concentration at half of the fitted maximal effect
In short: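 GH3.TRE-Luc rat pituitary cells carrying two TR response elements driving luciferase were plated for 4 h, given compound plus 1 nM T3 (final), and incubated 23.5 h at 37 C. ONE-Glo luminescence measured reporter inhibition; CellTiter-Fluor fluorescence tracked cytotoxicity.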

[8] = tested on: thyroid hormone receptor (rat, GH3 cells); assay: qHTS assay to identify small molecule agonists of the thyroid receptor (TR) signaling pathway (AID 743066; calls by dose curve; further: potency means the concentration at half of the fitted maximal effect)
[9] = target: Estrogen receptor (Homo sapiens) (UniProt P03372); assay: qHTS assay to identify small molecule antagonists of the estrogen receptor alpha (ER-alpha) signaling pathway (AID 743069; active means well fitted curve in the direction sought with a large enough effect in the signal ratio in the repeat runs, not every such curve was filed as active; the % refers to the signal ratio)
Estrogen receptor (Homo sapiens), sequence (P03372 whole entry, looked up): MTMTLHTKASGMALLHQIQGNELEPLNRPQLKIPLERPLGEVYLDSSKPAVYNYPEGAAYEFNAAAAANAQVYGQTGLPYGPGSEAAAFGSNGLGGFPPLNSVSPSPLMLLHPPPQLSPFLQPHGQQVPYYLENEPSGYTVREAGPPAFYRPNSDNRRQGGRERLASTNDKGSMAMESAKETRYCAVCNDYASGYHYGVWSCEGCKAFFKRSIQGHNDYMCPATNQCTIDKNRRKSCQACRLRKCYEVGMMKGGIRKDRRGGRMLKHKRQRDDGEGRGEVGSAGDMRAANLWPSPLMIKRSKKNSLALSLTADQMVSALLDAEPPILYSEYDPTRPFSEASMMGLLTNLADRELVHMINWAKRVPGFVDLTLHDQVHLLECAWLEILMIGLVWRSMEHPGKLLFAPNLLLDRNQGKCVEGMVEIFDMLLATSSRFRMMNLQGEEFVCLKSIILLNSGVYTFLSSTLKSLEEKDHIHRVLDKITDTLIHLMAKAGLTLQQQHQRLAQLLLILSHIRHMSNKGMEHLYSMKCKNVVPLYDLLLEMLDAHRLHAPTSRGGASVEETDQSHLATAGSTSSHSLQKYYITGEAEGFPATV
In short: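 Screening used a UAS-driven beta-lactamase reporter integrated into HEK293 cells expressing ER-alpha, stimulated with 17beta-estradiol alongside test compounds over 18 hr at 37C; signal came from LiveBLAzer B/G FRET fluorescence.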

[10] = qHTS assay to identify small molecule antagonists of the estrogen receptor alpha (ER-alpha) signaling pathway - cell viability counter screen (AID 743074; calls by dose curve; further: nearly all actives have a fitted effect of over 45% in size)
[11] = target: Estrogen receptor (Homo sapiens) (UniProt P03372); assay: qHTS assay to identify small molecule agonists of the estrogen receptor alpha (ER-alpha) signaling pathway (AID 743075; calls by dose curve)
[12] = target: Estrogen receptor (Homo sapiens) (UniProt P03372); assay: qHTS assay to identify small molecule agonists of the estrogen receptor alpha (ER-alpha) signaling pathway using the BG1 cell line (AID 743079); further: nearly all actives have a fitted effect of over 20% in size
[13] = qHTS assay to identify small molecule antagonists of the estrogen receptor alpha (ER-alpha) signaling pathway using the BG1 cell line - cell viability counter screen (AID 743081);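 further: compound given together with 17beta-estradiol as the ER stimulus; nearly all actives have a fitted effect of over 45% in size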
Aromatase (Homo sapiens) = Aromatase (Homo sapiens) (UniProt P11511); assay: qHTS assay to identify aromatase inhibitors (AID 743083); further: nearly all actives have a fitted effect of over 55% in size; further: potency means the concentration at half of the fitted maximal effect
Aromatase (Homo sapiens), sequence (P11511 whole entry, looked up): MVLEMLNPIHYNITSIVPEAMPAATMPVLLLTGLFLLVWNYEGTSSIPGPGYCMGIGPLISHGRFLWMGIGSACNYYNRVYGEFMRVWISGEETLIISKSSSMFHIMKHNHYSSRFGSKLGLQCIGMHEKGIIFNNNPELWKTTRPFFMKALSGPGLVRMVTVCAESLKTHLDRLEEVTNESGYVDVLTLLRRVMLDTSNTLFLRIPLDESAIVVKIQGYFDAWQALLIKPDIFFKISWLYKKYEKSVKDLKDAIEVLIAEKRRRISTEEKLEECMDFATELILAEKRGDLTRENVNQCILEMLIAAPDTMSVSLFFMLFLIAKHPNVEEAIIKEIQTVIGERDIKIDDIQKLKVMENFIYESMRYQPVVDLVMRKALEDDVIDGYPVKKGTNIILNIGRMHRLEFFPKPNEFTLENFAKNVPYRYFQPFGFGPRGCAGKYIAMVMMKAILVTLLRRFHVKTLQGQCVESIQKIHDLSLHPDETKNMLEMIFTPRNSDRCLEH

[14] = qHTS assay to identify aromatase inhibitors - cell viability counter screen (AID 743084)
[15] = qHTS assay to identify small molecule antagonists of the androgen receptor (AR) signaling pathway - cell viability counter screen (AID 743033; further: nearly all actives have a fitted effect of over 45% in size; further: potency means the concentration at half of the fitted maximal effect)
[16] = qHTS assay to identify small molecule antagonists of the estrogen receptor alpha (ER-alpha) signaling pathway using the BG1 cell line (AID 743080; calls by dose curve;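 further: BG1 cells stimulated with 17beta-estradiol alongside compound; nearly all actives have a fitted effect of over 25% in size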)
In short: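 BG1-Luc-4E2 cells (endogenous full-length ER-alpha, stable 4×ERE-luciferase) were starved 5 days in phenol-red-free medium with 10% charcoal-stripped FBS, plated 24 h, then given compound plus 17beta-estradiol for 21.5 h at 37 C; ONE-Glo luminescence read after 30 min.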

[17] = target: Androgen receptor (Homo sapiens) (UniProt P10275); assay: qHTS assay to identify small molecule antagonists of the androgen receptor (AR) signaling pathway (AID 743035; active means well fitted inhibition curve with a large enough effect in the signal ratio in the repeat runs, not every such curve was filed as active; the % refers to the signal ratio)
Androgen receptor (Homo sapiens), sequence (P10275 whole entry, looked up): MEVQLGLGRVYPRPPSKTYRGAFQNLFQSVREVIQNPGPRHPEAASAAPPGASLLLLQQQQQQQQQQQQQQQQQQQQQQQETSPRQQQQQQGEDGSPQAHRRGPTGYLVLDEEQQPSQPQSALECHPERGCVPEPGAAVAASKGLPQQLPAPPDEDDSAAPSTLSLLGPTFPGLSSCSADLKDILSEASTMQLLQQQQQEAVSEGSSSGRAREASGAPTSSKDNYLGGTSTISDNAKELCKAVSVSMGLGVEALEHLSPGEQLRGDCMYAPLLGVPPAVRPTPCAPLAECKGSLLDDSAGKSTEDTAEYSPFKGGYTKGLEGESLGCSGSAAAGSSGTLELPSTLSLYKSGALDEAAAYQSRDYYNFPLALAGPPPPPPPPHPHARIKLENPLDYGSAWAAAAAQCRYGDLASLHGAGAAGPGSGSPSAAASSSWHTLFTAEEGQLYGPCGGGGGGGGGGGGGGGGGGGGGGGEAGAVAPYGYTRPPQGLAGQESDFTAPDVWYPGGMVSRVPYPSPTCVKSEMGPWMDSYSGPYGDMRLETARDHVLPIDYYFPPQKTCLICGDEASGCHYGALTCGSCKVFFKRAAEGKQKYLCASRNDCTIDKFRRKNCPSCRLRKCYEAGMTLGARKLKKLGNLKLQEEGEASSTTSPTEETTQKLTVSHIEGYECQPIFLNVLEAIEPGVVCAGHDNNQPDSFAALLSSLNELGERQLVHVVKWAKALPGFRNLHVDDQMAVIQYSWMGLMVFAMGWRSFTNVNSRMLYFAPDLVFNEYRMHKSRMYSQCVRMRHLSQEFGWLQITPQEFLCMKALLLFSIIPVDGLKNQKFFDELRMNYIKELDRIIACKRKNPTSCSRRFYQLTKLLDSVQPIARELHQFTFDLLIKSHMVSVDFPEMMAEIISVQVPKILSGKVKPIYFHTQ
In short: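 AR-bla HEK293 reporter cells; 4 h settle at 37C/5% CO2; compound + R1881 agonist, 16 h at 37C; LiveBLAzer B/G FRET substrate 2 h RT; fluorescence intensity read. qHTS format.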

[18] = target: Androgen receptor (Homo sapiens) (UniProt P10275); assay: qHTS assay to identify small molecule agonists of the androgen receptor (AR) signaling pathway using the MDA cell line (AID 743040; further: nearly all actives have a fitted effect of over 20% in size); conditions: MDA-kb2 AR-luc cells, MMTV luciferase, 16 h; activity change: at 70.3 µM (top of the series), stronger effect = higher value
In short: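 Agonist activity is measured as luciferase luminescence in human MDA-kb2 cells whose MMTV reporter responds to both AR and GR. Compounds in DMSO incubate 16 h at 37C, 0% CO2, and ONE-Glo is read after 30 min.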

[19] = target: Androgen receptor (Homo sapiens) (UniProt P10275); assay: qHTS assay to identify small molecule antagonists of the androgen receptor (AR) signaling pathway using the MDA cell line (AID 743042; further: nearly all actives have a fitted effect of over 55% in size)
In short: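 MDA-kb2 cells (human breast carcinoma, stably carrying an MMTV-luciferase reporter responsive to AR and GR) were plated at 3,000 cells/well and preincubated 5 hr at 37C, then given compound plus R1881 agonist for 16 h. ONE-Glo luminescence was read.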

Compound | Potency [1] | Potency [2] | Potency [3] | Potency [4] | Potency [5] | Potency [6] | Potency [7] | Potency [8] | Potency [9] | Potency [10] | Potency [11] | Potency [12] | Potency [13] | Potency (Aromatase (Homo sapiens)) | Potency [14] | Potency [15] | Potency [16] | Potency [17] | Potency [18] | Potency [19]
CCCC1CCCCN1 (configuration not stated) | inactive | inactive | inactive | inactive | inactive | inactive | inactive | inactive | inactive | inactive | inactive | inactive | inactive | inactive | inactive | – | – | – | – | –
Clc1ccc(Cl)c(Cl)c1 | inactive | inactive | inactive | – | inactive | inactive | inactive | inactive and 30.6 µM (active) | – | inactive | – | – | inactive | inactive | inactive | inactive | – | – | – | –
c1ccc2c(c1)sc1ccccc12 | inactive | inactive | – | inactive | inactive | inactive | inactive | inactive | inactive | inactive | inactive | inactive | inactive | inactive | inactive | inactive | inactive | – | – | –
CCOC(=O)C1OC1(C)c1ccccc1 (configuration not stated) | inactive | inactive | inactive | – | inactive | inactive | inactive | inactive | – | inactive | – | – | inactive | inactive | inactive | inactive | – | – | – | –
OCCSSCCO | inactive | inactive | inactive | inactive | inactive | inactive | inactive | inactive | – | inactive | inactive | inactive | inactive | inactive | inactive | – | inactive | – | – | –
Nc1cc(Cl)cc(C(=O)O)c1Cl | inactive | inactive | inactive | – | inactive | inactive | inactive | inactive | – | inactive | – | – | inactive | inactive | inactive | inactive | – | – | – | –
C=C(C)C(=O)OCCCCOC(=O)C(=C)C | inactive | inactive | inactive | – | – | inactive | inactive | inactive | – | inactive | inactive | inactive | inactive | – | inactive | inactive | inactive | – | – | –
COc1ccc(C(O)(c2cncnc2)C2CC2)cc1 (configuration not stated) | inactive | inactive | inactive | – | inactive | inactive | inactive | inactive | – | inactive | inactive | inactive | inactive | inactive | inactive | inactive | – | – | – | –
CCCN(CCOc1c(Cl)cc(Cl)cc1Cl)C(=O)n1ccnc1 | inactive | 27.3 µM (active) | 31.3 µM (active) and 30.6 µM (active) | – | inactive | 62.4 µM (active) | 27.9 µM (active) and 61.1 µM (active) | inactive | – | inactive | – | – | inactive | 1.57 µM (active) and 969 nM (active) | inactive | 25.1 µM (active) | – | – | – | –
CCCC[P+](CC)(CCCC)CCCC (tested in a mixture with another compound) | inactive | 27.5 µM (active) | 17.4 µM (active) | – | inactive | inactive | inactive | inactive | – | inactive | – | – | inactive | inactive | inactive | inactive | – | – | – | –
COC(=O)Cc1ccccc1 | inactive | inactive | inactive | – | inactive | inactive | – | – | inactive | inactive | inactive | inactive | inactive | inactive | inactive | inactive | – | – | – | –
CCCCCl | inactive | inactive | inactive | – | inactive | inactive | inactive | inactive | – | inactive | – | – | inactive | inactive | inactive | inactive | – | – | – | –
O=C(NCNC(=O)NC1C(=O)NC(=O)N1CO)NC1C(=O)NC(=O)N1CO (configuration not stated) | inactive | inactive | inactive | – | inactive | inactive | inactive | inactive | – | inactive | – | – | inactive | inactive | inactive | inactive | – | inactive | inactive | inactive
CC1(C)CC(=O)CC(C)(C)N1[O] | inactive | inactive | inactive | – | inactive | inactive | – | – | – | inactive | – | – | inactive | inactive | inactive | inactive | – | – | – | –
CC(Oc1cc(Cl)c(Cl)cc1Cl)C(=O)O (configuration not stated) | inactive | inactive | inactive | inactive | inactive | – | – | – | inactive | inactive | inactive | inactive | inactive | inactive | inactive | inactive | inactive | – | – | –
